The record followed here is article PMC8384837, “Expanding the binding specificity for RNA recognition by a PUF domain”.

Changes are numbered by the printed parent chain.

Common to all, as to assay: yeast three-hybrid, YBZ-1, SC-Leu-His + 0.5 mM 3-AT, 4 days
Conditions in all cases: tags: N-Gal4 AD-HA kept; label: inside an RPR1-promoter hybrid RNA with tandem MS2 sites; ssRNA

For one assay, the target named is PUM1 PUF domain R8-FYF (Homo sapiens, UniProt Q14671 828-1176, N1122F;Q1126F). The essentials:
(§1)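 Repeat regions from input (SC-Leu) and selection (SC-Leu-His + 0.5 mM 3-AT) plates were PCR-amplified and Illumina-sequenced after four days of growth. The cells were strain YBZ-1 with a LexA–MS2 coat fusion and a HIS3 reporter, co-expressing Pumilio-1 PUF domain libraries and matching RNA elements from a centromeric plasmid. The interaction score is the log change in variant frequency from input to selection, taken in log2 with a pseudocount of 1 for absent variants.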

For a further assay, the target named is PUM1 PUF domain R8-YFR (Homo sapiens, UniProt Q14671 828-1176, N1122Y;Y1123F;Q1126R). In outline: as §1
The target of a further assay is PUM1 PUF domain R3-RPK (Homo sapiens, UniProt Q14671 828-1176, C935R;R936P;Q939K). The essentials:
as §1

For a further assay, the target named is PUM1 PUF domain R4-WSS (Homo sapiens, UniProt Q14671 828-1176, N971W;H972S;Q975S). In outline:
as §1

In the next assay the target is PUM1 PUF domain R4-WAW (Homo sapiens, UniProt Q14671 828-1176, N971W;H972A;Q975W). In outline: as §1
The target of a further assay is PUM1 PUF domain R7-RER (Homo sapiens, UniProt Q14671 828-1176, S1079R;N1080E;E1083R). In outline: as §1
Another assay deals with PUM1 PUF domain R7-QCK (Homo sapiens, UniProt Q14671 828-1176, S1079Q;N1080C;E1083K). In outline: as §1
The target of another assay is PUM1 PUF domain R1-RRQ (Homo sapiens, UniProt Q14671 828-1176, S863R). In outline: as §1
A further assay concerns the target PUM1 PUF domain R1-VWR (Homo sapiens, UniProt Q14671 828-1176, S863V;R864W;Q867R). In outline: as §1
A further assay has as its target PUM1 PUF domain R3-GCE (Homo sapiens, UniProt Q14671 828-1176, C935G;R936C;Q939E). In outline:
as §1

Another assay deals with PUM1 PUF domain R5-RRI (Homo sapiens, UniProt Q14671 828-1176, C1007R;Q1011I). In outline:
as §1

Another assay addresses PUM1 PUF domain R5-RNL (Homo sapiens, UniProt Q14671 828-1176, C1007R;R1008N;Q1011L). In outline: as §1
The target in the next assay is PUM1 PUF domain R5-QRR (Homo sapiens, UniProt Q14671 828-1176, C1007Q;Q1011R). In outline: as §1
A further assay concerns the target PUM1 PUF domain R5-KNQ (Homo sapiens, UniProt Q14671 828-1176, C1007K;R1008N). In outline:
as §1

For the next assay, the target named is PUM1 PUF domain R5-KQL (Homo sapiens, UniProt Q14671 828-1176, C1007K;R1008Q;Q1011L). In outline: as §1
The target of the next assay is T1, PUM1 PUF domain R6-IYS (Homo sapiens, UniProt Q14671 828-1176, N1043I;Q1047S).
T1 sequence: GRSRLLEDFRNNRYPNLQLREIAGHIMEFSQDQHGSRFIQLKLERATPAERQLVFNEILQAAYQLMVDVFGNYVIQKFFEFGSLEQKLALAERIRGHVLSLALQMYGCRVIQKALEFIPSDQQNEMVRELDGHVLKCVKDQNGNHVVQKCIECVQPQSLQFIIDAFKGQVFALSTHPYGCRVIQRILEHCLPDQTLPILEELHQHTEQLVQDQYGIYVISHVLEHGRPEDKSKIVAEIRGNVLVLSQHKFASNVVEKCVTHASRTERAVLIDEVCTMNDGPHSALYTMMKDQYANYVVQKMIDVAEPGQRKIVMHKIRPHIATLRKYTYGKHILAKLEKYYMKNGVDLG
In outline: as §1

In a further assay the target is PUM1 PUF domain R4-CMI (Homo sapiens, UniProt Q14671 828-1176, N971C;H972M;Q975I). The essentials: as §1
The next assay concerns the target T2, PUM1 PUF domain R6-WWR (Homo sapiens, UniProt Q14671 828-1176, N1043W;Y1044W;Q1047R).
T2 sequence: T1 sequence with I216W, Y217W, S220R
In outline:
as §1

The target of the next assay is PUM1 PUF domain R1-SWD (Homo sapiens, UniProt Q14671 828-1176, R864W;Q867D). The essentials:
as §1

The target in a further assay is PUM1 PUF domain R4-ANT (Homo sapiens, UniProt Q14671 828-1176, N971A;H972N;Q975T). The essentials:
as §1

Chain of PUM1 PUF domain R5-KQL (Q14671 828-1176 C1007K/R1008Q/Q1011L): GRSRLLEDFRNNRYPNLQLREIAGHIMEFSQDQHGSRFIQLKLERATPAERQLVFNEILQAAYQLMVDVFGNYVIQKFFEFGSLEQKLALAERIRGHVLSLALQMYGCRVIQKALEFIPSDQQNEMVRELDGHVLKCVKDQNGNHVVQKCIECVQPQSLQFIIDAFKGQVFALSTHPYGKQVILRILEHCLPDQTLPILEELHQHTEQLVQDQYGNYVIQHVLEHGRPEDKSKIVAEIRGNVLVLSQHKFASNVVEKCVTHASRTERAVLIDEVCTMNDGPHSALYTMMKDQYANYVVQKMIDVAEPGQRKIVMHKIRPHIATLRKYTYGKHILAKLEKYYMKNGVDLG
Chain of PUM1 PUF domain R4-WSS (Q14671 828-1176 N971W/H972S/Q975S): as the sequence (Q14671 828-1176 C1007K/R1008Q/Q1011L) above, with N144W, H145S, Q148S, K180C, Q181R, L184Q counted along it
Chain of PUM1 PUF domain R4-WAW (Q14671 828-1176 N971W/H972A/Q975W): as the sequence (Q14671 828-1176 C1007K/R1008Q/Q1011L) above, with N144W, H145A, Q148W, K180C, Q181R, L184Q counted along it
Chain of PUM1 PUF domain R5-RRI (Q14671 828-1176 C1007R/Q1011I): as the sequence (Q14671 828-1176 C1007K/R1008Q/Q1011L) above, with K180R, Q181R, L184I counted along it
Chain of PUM1 PUF domain R5-QRR (Q14671 828-1176 C1007Q/Q1011R): as the sequence (Q14671 828-1176 C1007K/R1008Q/Q1011L) above, with K180Q, Q181R, L184R counted along it
Chain of PUM1 PUF domain R1-RRQ (Q14671 828-1176 S863R): as the sequence (Q14671 828-1176 C1007K/R1008Q/Q1011L) above, with S36R, K180C, Q181R, L184Q counted along it

Regarding “GGCUAGAACUAGUGGAUCCCCCGGCGCCCGGCGGCUCGAGCCCGGGUAAGCGUAAAUAGUCUGCAUGCCGCCGGGCGCCAUGCCUGCAGGUCGACUCUAGAAAACAUG”, the binding signal in the assay with PUM1 PUF domain R8-FYF was 2.55 log2 enrichment (interaction score); with PUM1 PUF domain R8-YFR it was 5.19 log2 enrichment (interaction score).

With “GGCUAGAACUAGUGGAUCCCCCGGCGCCCGGCGGCUCGAGCCCGGGUAAGUGUAAUUAGUCUGCAUGCCGCCGGGCGCCAUGCCUGCAGGUCGACUCUAGAAAACAUG”, the binding signal with PUM1 PUF domain R3-RPK is 4.23 log2 enrichment (interaction score).

For the sequence “GGCUAGAACUAGUGGAUCCCCCGGCGCCCGGCGGCUCGAGCCCGGGUAAGUGUACAUAGUCUGCAUGCCGCCGGGCGCCAUGCCUGCAGGUCGACUCUAGAAAACAUG”, the binding signal was 2 log2 enrichment (interaction score) in the assay with PUM1 PUF domain R4-WSS and 2.47 log2 enrichment (interaction score) with PUM1 PUF domain R4-WAW.

Take “GGCUAGAACUAGUGGAUCCCCCGGCGCCCGGCGGCUCGAGCCCGGGUAAGUUUAAAUAGUCUGCAUGCCGCCGGGCGCCAUGCCUGCAGGUCGACUCUAGAAAACAUG”: the binding signal with PUM1 PUF domain R7-RER was 4.54 log2 enrichment (interaction score).

Take “GGCUAGAACUAGUGGAUCCCCCGGCGCCCGGCGGCUCGAGCCCGGGUAAGUCUAAAUAGUCUGCAUGCCGCCGGGCGCCAUGCCUGCAGGUCGACUCUAGAAAACAUG”: the binding signal with PUM1 PUF domain R7-QCK is 3.12 log2 enrichment (interaction score).

Regarding “GGCUAGAACUAGUGGAUCCCCCGGCGCCCGGCGGCUCGAGCCCGGGUAAGUGUAAAUCGUCUGCAUGCCGCCGGGCGCCAUGCCUGCAGGUCGACUCUAGAAAACAUG”, the binding signal is 5.5 log2 enrichment (interaction score) in the assay with PUM1 PUF domain R1-RRQ and 1.8 log2 enrichment (interaction score) in the assay with PUM1 PUF domain R1-VWR.

Regarding “GGCUAGAACUAGUGGAUCCCCCGGCGCCCGGCGGCUCGAGCCCGGGUAAGUGUAAGUAGUCUGCAUGCCGCCGGGCGCCAUGCCUGCAGGUCGACUCUAGAAAACAUG”, in the assay with PUM1 PUF domain R3-GCE, the binding signal is 4.51 log2 enrichment (interaction score).

With “GGCUAGAACUAGUGGAUCCCCCGGCGCCCGGCGGCUCGAGCCCGGGUAAGUGUAAAUUGUCUGCAUGCCGCCGGGCGCCAUGCCUGCAGGUCGACUCUAGAAAACAUG”, the binding signal is 4.29 log2 enrichment (interaction score) with PUM1 PUF domain R1-RRQ and 2.37 log2 enrichment (interaction score) in the assay with PUM1 PUF domain R1-VWR.

For “GGCUAGAACUAGUGGAUCCCCCGGCGCCCGGCGGCUCGAGCCCGGGUAAGUGUUAAUAGUCUGCAUGCCGCCGGGCGCCAUGCCUGCAGGUCGACUCUAGAAAACAUG”, the binding signal with PUM1 PUF domain R5-RRI was 4.69 log2 enrichment (interaction score); with PUM1 PUF domain R5-RNL, 3.54 log2 enrichment (interaction score); with PUM1 PUF domain R5-QRR it was 4.36 log2 enrichment (interaction score); with PUM1 PUF domain R5-KNQ it was 4.28 log2 enrichment (interaction score); in the assay with PUM1 PUF domain R5-KQL, 3.92 log2 enrichment (interaction score).

As for “GGCUAGAACUAGUGGAUCCCCCGGCGCCCGGCGGCUCGAGCCCGGGUAAGUGUGAAUAGUCUGCAUGCCGCCGGGCGCCAUGCCUGCAGGUCGACUCUAGAAAACAUG”, the binding signal with PUM1 PUF domain R5-QRR is 3 log2 enrichment (interaction score).

Regarding “GGCUAGAACUAGUGGAUCCCCCGGCGCCCGGCGGCUCGAGCCCGGGUAAGUGUCAAUAGUCUGCAUGCCGCCGGGCGCCAUGCCUGCAGGUCGACUCUAGAAAACAUG”, the binding signal is 3.62 log2 enrichment (interaction score) with PUM1 PUF domain R5-RRI, 2.83 log2 enrichment (interaction score) in the assay with PUM1 PUF domain R5-RNL, 6.46 log2 enrichment (interaction score) with PUM1 PUF domain R5-QRR and 5.23 log2 enrichment (interaction score) with PUM1 PUF domain R5-KQL.

As for “GGCUAGAACUAGUGGAUCCCCCGGCGCCCGGCGGCUCGAGCCCGGGUAAGUGUAAAUAGUCUGCAUGCCGCCGGGCGCCAUGCCUGCAGGUCGACUCUAGAAAACAUG”, the binding signal in the assay with PUM1 PUF domain R6-IYS is 2.42 log2 enrichment (interaction score); with PUM1 PUF domain R4-WSS, 2.27 log2 enrichment (interaction score); with PUM1 PUF domain R5-RRI, 2.01 log2 enrichment (interaction score); with PUM1 PUF domain R4-CMI, 2.77 log2 enrichment (interaction score); with PUM1 PUF domain R5-QRR, 1.74 log2 enrichment (interaction score); in the assay with PUM1 PUF domain R4-WAW, 5.21 log2 enrichment (interaction score). The binding signal with PUM1 PUF domain R8-YFR is 5.17 log2 enrichment (interaction score); with PUM1 PUF domain R6-WWR, 5.15 log2 enrichment (interaction score); with PUM1 PUF domain R5-KQL, 1.4 log2 enrichment (interaction score).

Consider “GGCUAGAACUAGUGGAUCCCCCGGCGCCCGGCGGCUCGAGCCCGGGUAAGUGUAAAUGGUCUGCAUGCCGCCGGGCGCCAUGCCUGCAGGUCGACUCUAGAAAACAUG”, for which the results for the binding signal in the assay with PUM1 PUF domain R1-RRQ and in the assay with PUM1 PUF domain R1-SWD were 1.96 log2 enrichment (interaction score) and 4.27 log2 enrichment (interaction score), respectively.

With “GGCUAGAACUAGUGGAUCCCCCGGCGCCCGGCGGCUCGAGCCCGGGUAAGUGAAAAUAGUCUGCAUGCCGCCGGGCGCCAUGCCUGCAGGUCGACUCUAGAAAACAUG”, the binding signal with PUM1 PUF domain R6-WWR was 2.69 log2 enrichment (interaction score).

On to “GGCUAGAACUAGUGGAUCCCCCGGCGCCCGGCGGCUCGAGCCCGGGUAAGUGUAUAUAGUCUGCAUGCCGCCGGGCGCCAUGCCUGCAGGUCGACUCUAGAAAACAUG”, for which the results for the binding signal with PUM1 PUF domain R4-WSS, in the assay with PUM1 PUF domain R4-ANT and in the assay with PUM1 PUF domain R4-WAW were 4.4 log2 enrichment (interaction score), 2.52 log2 enrichment (interaction score) and 4.31 log2 enrichment (interaction score), respectively.
